According to ChEMBL document CHEMBL3988442, “University of Dundee, Small-Polar-MMV Screening Library” (2021):
For some assays here: Entries with a potency or affinity are not part of this list.

Columns and labels:
Parameters in all cases: scale not given: direction of the effect not stated beside the values
[1] = molecular target: Protein translocase subunit SecA (Escherichia coli (strain K12)) (UniProt P10408); test: Assay to Identify E. coli SecA ATPase Inhibitors; format: functional; details: 30 µM
Protein translocase subunit SecA (Escherichia coli (strain K12)), sequence (P10408 whole entry): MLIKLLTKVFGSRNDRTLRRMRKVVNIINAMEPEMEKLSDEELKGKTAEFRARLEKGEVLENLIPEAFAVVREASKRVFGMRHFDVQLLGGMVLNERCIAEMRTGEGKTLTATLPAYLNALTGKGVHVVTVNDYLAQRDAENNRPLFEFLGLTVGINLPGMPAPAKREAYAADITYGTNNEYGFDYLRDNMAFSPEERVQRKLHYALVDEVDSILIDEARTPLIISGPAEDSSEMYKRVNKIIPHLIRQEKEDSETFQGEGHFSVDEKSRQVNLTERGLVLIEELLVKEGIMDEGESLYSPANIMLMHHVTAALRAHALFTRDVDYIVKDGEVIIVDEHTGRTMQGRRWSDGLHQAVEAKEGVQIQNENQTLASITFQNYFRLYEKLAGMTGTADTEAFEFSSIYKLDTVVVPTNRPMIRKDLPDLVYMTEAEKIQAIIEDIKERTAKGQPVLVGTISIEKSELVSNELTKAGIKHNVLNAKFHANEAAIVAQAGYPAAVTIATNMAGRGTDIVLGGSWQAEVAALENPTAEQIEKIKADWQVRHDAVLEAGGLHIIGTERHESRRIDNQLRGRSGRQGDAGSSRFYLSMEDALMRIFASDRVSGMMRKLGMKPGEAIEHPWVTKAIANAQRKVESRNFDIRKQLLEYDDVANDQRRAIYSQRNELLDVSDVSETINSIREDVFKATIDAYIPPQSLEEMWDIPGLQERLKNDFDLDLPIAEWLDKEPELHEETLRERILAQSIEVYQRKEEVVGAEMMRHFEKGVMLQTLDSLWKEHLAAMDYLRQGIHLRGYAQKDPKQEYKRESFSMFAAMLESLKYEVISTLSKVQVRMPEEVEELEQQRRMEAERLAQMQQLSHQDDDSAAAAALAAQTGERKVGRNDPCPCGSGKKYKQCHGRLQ

[2] = molecular target: T1, Ubiquitin-activating enzyme e1, putative (Leishmania donovani (strain BPK282A1)) (UniProt E9BSI1); test: Leishmania donovani Ubiquitin Activating Enzyme (LdE1); format: functional; details: 30 µM
T1 sequence (whole entry): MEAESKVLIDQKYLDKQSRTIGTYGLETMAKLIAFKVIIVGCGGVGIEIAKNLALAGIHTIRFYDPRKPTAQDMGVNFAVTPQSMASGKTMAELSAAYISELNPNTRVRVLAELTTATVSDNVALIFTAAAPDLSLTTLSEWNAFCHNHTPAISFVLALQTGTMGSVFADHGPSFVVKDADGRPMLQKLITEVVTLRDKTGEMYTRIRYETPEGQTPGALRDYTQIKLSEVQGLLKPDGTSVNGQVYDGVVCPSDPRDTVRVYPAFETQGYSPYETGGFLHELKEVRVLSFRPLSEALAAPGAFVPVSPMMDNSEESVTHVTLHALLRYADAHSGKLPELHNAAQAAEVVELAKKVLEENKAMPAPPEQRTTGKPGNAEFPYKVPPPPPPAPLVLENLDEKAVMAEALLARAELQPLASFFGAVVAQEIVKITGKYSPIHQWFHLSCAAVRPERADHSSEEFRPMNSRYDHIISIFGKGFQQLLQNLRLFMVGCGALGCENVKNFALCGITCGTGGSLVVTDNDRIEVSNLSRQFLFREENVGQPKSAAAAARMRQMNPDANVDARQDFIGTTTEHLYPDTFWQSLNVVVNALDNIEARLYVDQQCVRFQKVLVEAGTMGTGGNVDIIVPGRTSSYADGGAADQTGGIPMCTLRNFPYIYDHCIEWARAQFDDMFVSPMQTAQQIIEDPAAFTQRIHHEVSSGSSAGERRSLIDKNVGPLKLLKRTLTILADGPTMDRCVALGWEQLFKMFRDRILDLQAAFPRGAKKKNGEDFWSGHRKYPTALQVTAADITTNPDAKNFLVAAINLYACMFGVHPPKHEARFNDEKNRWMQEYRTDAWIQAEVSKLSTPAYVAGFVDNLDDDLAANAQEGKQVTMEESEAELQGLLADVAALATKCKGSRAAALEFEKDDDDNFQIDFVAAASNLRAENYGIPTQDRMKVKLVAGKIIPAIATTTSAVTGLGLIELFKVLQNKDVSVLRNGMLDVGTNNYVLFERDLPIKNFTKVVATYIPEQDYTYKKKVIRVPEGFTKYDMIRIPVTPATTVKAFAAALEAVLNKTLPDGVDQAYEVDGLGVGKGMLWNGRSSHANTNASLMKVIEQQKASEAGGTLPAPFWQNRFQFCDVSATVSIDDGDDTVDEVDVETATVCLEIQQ

[3] = molecular target: AMP-activated protein kinase, AMPK (Homo sapiens) (UniProt P54646+O43741+P54619+Q9UGJ0+Q9Y478+Q13131+Q9UGI9); test: AMP-dependent Kinase enzyme assay. An in vitro enzyme assay that detects ADP turnover that is directly proportional to AMPK activity. This uses naive AMPK that is activated during the assay with MK-8722; format: functional; details: 30 µM
[4] = molecular target: Sialic acid-binding Ig-like lectin 9 (Homo sapiens) (UniProt Q9Y336); test: Hs-Siglec9 ALPHAscreen SOP 20170721; details: 10 µM
Sialic acid-binding Ig-like lectin 9 (Homo sapiens), sequence (Q9Y336 whole entry): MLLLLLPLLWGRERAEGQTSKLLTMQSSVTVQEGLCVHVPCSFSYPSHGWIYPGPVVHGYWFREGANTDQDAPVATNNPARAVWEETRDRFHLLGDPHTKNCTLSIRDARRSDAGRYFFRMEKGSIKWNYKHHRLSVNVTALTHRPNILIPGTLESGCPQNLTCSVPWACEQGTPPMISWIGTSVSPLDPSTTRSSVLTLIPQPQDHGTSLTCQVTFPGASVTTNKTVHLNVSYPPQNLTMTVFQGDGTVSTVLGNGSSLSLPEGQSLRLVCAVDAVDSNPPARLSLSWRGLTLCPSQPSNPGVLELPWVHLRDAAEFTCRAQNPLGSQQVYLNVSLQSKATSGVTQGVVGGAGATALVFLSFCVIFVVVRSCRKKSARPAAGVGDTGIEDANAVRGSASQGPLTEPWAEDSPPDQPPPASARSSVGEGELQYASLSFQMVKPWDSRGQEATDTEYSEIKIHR

Trypanosoma cruzi = test: Trypanosoma cruzi phosphomannomutase and mannose-1-phosphate guanylyltransferase assay; format: functional; details: 10 µM
[5] = molecular target: T2, Arginase-2, mitochondrial (Homo sapiens) (UniProt P78540); test: in vitro enzyme assay to detect the production of urea directly proportional to the activity of Arginase II; format: functional; details: 33.3 µM; also: in the data most compounds retested in dose-response had high values
T2 sequence (whole entry): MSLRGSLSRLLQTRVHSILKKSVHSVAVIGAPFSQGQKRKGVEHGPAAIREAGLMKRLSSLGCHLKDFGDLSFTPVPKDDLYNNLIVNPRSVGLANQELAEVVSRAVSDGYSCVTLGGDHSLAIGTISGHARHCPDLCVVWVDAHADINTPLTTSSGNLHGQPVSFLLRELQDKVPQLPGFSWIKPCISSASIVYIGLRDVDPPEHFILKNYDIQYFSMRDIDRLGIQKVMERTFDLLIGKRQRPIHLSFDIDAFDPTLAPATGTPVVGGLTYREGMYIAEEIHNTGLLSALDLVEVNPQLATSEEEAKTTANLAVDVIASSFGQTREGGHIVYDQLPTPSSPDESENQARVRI

[6] = molecular target: T3, Proteasome subunit beta (Trypanosoma cruzi) (UniProt O96673); test: Trypanosoma cruzi proteasome chymotrypsin-like activity (TcProtChymo) assay.; also: in the data most compounds retested in dose-response had high values; format: functional; details: 9.37 µM
T3 sequence (whole entry): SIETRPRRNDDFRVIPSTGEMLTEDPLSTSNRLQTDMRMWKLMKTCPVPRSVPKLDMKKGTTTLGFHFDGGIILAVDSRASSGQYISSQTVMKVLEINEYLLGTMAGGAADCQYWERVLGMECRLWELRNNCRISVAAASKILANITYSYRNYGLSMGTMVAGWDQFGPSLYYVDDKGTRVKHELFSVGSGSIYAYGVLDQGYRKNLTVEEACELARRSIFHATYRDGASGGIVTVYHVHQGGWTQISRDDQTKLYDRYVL

Homo sapiens = species on record: Homo sapiens; test: To identify inhibition of the IFN signalling (Jak-Stat) pathway via expression of an eGFP reporter gene under the control of an IFN-stimulated response element (ISRE) containing MxA promoter.; format: functional; details: 30 µM
[7] = molecular target: T4, Tyrosyl-tRNA synthetase, putative (Trypanosoma cruzi (strain CL Brener)) (UniProt Q4DSP6); test: Trypanosoma cruzi tyrosyl tRNA synthetase (TcYRS) _High Tyrosine SOP; format: functional; details: 30 µM; also: in the data most compounds retested in dose-response had high values
T4 sequence (whole entry): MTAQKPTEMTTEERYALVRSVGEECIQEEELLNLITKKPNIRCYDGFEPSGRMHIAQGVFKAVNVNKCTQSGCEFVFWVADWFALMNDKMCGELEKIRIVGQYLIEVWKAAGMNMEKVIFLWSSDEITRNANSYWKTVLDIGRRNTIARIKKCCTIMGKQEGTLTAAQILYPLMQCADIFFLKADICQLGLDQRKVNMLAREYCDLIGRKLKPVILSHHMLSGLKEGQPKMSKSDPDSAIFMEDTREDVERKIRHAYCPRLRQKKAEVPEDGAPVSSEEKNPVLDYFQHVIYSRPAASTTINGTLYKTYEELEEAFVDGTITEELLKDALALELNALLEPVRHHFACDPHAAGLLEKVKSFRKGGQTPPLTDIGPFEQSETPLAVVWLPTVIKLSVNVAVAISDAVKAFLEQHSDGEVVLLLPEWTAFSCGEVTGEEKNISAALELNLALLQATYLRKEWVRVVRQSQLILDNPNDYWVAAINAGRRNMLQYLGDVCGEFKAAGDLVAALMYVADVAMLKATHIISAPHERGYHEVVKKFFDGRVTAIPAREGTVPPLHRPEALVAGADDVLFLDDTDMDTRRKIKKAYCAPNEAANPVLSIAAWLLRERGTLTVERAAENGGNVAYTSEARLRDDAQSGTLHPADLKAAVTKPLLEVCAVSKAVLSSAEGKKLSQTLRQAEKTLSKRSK

[8] = molecular target: T4, Tyrosyl-tRNA synthetase, putative (Trypanosoma cruzi (strain CL Brener)); test: Trypanosoma cruzi tyrosyl tRNA synthetase (TcYRS) SOP; format: functional; details: 30 µM
[9] = molecular target: Chromo domain-containing protein 1 (Saccharomyces cerevisiae (strain ATCC 204508 / S288c) (Baker's yeast)) (UniProt P32657); test: ScCHD-1 Enzyme Inhibition Assay; format: functional; details: 30 µM; also: in the data most compounds retested in dose-response had high values
Chromo domain-containing protein 1 (Saccharomyces cerevisiae (strain ATCC 204508 / S288c) (Baker's yeast)), sequence (P32657 whole entry, the tested form may be a part): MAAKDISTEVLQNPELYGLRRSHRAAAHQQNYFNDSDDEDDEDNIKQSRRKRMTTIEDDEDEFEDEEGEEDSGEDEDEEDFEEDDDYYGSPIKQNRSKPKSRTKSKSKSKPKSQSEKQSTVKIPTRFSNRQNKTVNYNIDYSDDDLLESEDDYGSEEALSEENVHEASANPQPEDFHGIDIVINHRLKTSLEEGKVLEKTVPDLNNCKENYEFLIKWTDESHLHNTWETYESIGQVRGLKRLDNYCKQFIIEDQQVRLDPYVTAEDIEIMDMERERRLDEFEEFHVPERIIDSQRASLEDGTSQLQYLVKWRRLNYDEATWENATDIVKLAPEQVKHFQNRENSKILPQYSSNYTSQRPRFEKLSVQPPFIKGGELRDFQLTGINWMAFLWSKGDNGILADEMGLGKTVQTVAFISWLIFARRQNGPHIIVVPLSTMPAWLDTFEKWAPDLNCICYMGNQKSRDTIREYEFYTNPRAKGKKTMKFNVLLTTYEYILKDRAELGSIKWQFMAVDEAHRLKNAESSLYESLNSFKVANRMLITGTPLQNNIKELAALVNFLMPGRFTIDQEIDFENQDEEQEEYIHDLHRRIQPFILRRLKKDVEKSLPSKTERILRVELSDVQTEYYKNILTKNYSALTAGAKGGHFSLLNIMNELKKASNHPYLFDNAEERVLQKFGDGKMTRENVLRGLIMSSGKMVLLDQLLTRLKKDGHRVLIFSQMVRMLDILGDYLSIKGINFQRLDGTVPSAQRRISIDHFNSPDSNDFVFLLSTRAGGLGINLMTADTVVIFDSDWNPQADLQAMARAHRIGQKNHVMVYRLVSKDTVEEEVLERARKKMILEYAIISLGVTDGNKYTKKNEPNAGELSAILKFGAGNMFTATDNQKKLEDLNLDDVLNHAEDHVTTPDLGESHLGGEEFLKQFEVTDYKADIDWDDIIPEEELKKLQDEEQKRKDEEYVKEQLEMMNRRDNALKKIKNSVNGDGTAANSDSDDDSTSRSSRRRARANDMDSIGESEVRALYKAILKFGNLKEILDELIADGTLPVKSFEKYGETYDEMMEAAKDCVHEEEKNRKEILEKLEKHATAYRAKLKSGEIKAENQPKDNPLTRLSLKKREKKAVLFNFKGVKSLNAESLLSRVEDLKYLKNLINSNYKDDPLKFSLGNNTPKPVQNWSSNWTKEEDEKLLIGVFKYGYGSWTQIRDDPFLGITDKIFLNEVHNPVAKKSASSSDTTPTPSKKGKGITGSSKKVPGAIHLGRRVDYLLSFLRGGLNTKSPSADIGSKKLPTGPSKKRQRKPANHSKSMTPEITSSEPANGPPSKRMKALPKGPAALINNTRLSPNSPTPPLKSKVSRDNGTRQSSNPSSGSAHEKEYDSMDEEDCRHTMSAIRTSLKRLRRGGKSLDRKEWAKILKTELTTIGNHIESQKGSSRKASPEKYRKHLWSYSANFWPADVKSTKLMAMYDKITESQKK

| Structure (SMILES) | Percent Effect [1] | Percent Effect [2] | Percent Effect [3] | Percent Effect [4] | Percent Effect (Trypanosoma cruzi) | Percent Effect [5] | Percent Effect [6] | Percent Effect (Homo sapiens) | Percent Effect [7] | Percent Effect [8] | Percent Effect [9] |
| --- | --- | --- | --- | --- | --- | --- | --- | --- | --- | --- | --- |
| O=C(NCc1ccco1)[C@H]1C[C@H]2OCC[C@H]2N(C(=O)c2ccncc2)C1 | -2.12% | -2.67% | 11.1% | 21.8% | 0.193% | -50% | 7.18% | -21.2% | 3.12% | 2.5% | -1.86% |
| COCc1nc(N(C)C)ncc1C(=O)NC(C)C | -5.73% | -1.33% | 4.52% | -0.683% | -3.54% | -2.99% | 4.07% | -5.53% | 2.12% | -2.56% | -0.879% |
| O=C(NCN1CCc2ccccc2C1)c1cnccn1 | -0.536% | 2.7% | -2.81% | -3.19% | -7.33% | 2.73% | 10.4% | 0.709% | 1.07% | 6.17% | -6.84% |
| Cc1ccc(-c2nnc(SCC(=O)O)n2-c2ccc(C)cc2)cc1 | -2.58% | 13.3% | 1.28% | 2.44% | 3.74% | 1.17% | 13.8% | 28.5% | 6.38% | -98.7% | -3.8% |
| CNCC(=O)N1CCC(c2ccnc(Nc3ccc(C)cn3)n2)C1 (configuration not stated) | -7.25% | 17.6% | 1.51% | 1.04% | 2.37% | -4.87% | 17.9% | -13.7% | 8.6% | 19.5% | -16.1% |
| Cn1cc(CN2CC[C@H](O)[C@@H]2Cc2ccncc2)cn1 | -8.41% | 5.41% | -33.1% | -9.45% | -0.293% | -0.955% | 1.66% | 26.4% | -1.08% | -2.56% | 3.16% |
| Cc1nc(C)n(CC2CCCN(CCC(=O)N3CCCCC3)C2)n1 (configuration not stated) | -1.52% | -2.6% | 7.57% | -4.47% | -4.21% | 5.26% | -0.566% | 20.7% | 0% | 0% | 4.58% |
| Cc1n[nH]c(C2CN(CC(=O)NCCc3ccsc3)CCO2)n1 (configuration not stated) | -1.63% | 5.48% | -9.76% | 0.305% | -3.13% | -0.455% | 20.2% | 8.08% | 4.3% | 15% | -13.8% |
| Cc1cnn(CC(C)NCc2ccc(-n3cccn3)cc2)c1 (configuration not stated) | -1.91% | 1.27% | 2.55% | -4.21% | -3.18% | 0.645% | -0.858% | -0.795% | 0% | -12.7% | -18.2% |
| CN(C)CCN1C[C@@H]2CN(C(=O)c3ccsc3)C[C@@H]2C1=O | -7.36% | 5.2% | 0.643% | 5.55% | -3.25% | 0% | 5.66% | 20.3% | 0% | 1.24% | 1.29% |
| O=C(c1ccc(NC2CC2)nc1)N1CCCC(n2cccn2)C1 (configuration not stated) | -6.81% | 5.26% | -1.25% | 1.67% | -4.51% | 2.3% | 3.51% | 18.5% | 0.49% | 7.32% | -0.025% |
| Cc1noc(C)c1CN1CCN(C(=O)Cn2cncn2)CC1 | -5.62% | 5.41% | -0.877% | 5% | 2.83% | 3.72% | -5.24% | -2.96% | 2.15% | 11.1% | -4.36% |
| CC(NC(=O)CCCOc1ccccc1Cl)c1ccncc1 (configuration not stated) | -5.33% | 0% | 2.41% | 0.805% | -8.42% | -2.27% | 6.39% | 27.7% | -2.15% | 2.5% | 110% |
| Cc1n[nH]c(C)c1NC(=O)CN1CCOC(Cn2cccn2)C1 (configuration not stated) | -4.71% | 2.6% | 7.29% | -4.25% | 6.95% | -4% | 8.16% | 10.5% | 3.81% | 9.41% | -16.3% |
| COC(=O)c1ccc(N2CCN(CCC#N)C(C)C2)cc1 (configuration not stated) | -7.22% | 10.5% | 3.82% | -3.31% | -8.12% | -0.36% | 4.15% | 5% | 5.42% | 3.7% | 0.577% |
| CC1c2ncc(CN3CCN(C)CC3)n2CCN1CC1CC1 (configuration not stated) | -1.8% | 18.7% | -6.67% | 5.11% | 5.99% | -54.7% | 6.33% | -3.72% | 6.25% | 17.5% | -8.05% |
| O=C(c1cccc2c1OCO2)N1CCCC1c1noc(C2CC2)n1 (configuration not stated) | -5.41% | 5.06% | -1.36% | -1.04% | 10.5% | -3.42% | -2.38% | 5% | 4.43% | 11.4% | -6.85% |
| CC(C)C(=O)NCCCn1ncc2c(Cl)cccc21 | -4.7% | 10.4% | 1.13% | 17.2% | 5.61% | -8.28% | 4.33% | -1.52% | 5.38% | 11.1% | -3.62% |
| CCc1ccc(C(=O)N2CCC(c3nncn3CC)CC2)cc1 | -10% | 18.4% | -9.82% | -0.88% | 7.3% | -5.92% | 7.57% | 5.31% | 3.19% | 15.6% | -9.19% |
| COc1cccc(CN(C)Cc2ccc(C#N)cc2)c1OC | -2.85% | -5.41% | 2.32% | -6% | 0.586% | -1.67% | 7.86% | -3.25% | 4.95% | -3.66% | -5.17% |
| Cc1nc(-c2ccsc2)ccc1C(=O)NCCC1CCCO1 (configuration not stated) | -8.67% | 0% | -8.2% | 10% | 9.77% | -1.92% | 3.51% | -2.44% | 4.41% | 9.76% | -10.2% |
| COc1cccc2c1OCC(C(=O)N(C)CCCc1cnn(C)c1)C2 (configuration not stated) | -3.02% | 0% | -14.1% | -2.21% | -6.27% | 3.64% | 4.79% | 12.6% | 0% | 7.5% | -4.59% |
